Test results from PubChem BioAssay AID624296 (National Center for Advancing Translational Sciences (NCATS), 2012).
Among all 350,000 compounds or so, about 9,900 (2.8%) were called active. About 15% were inconclusive and are not listed. Calls come from the whole dose curve; as a rule, active = well fitted activation curve with a large enough effect; inconclusive = small, poorly fitted or top-dose-only effect; inactive = no such curve, though single readings can be large or run the other way. Shown is part of a subset that was picked to be rich in actives.
Potency is the fitted concentration of half-maximal effect.

Assay: A quantitative high throughput screen for small molecules that induce DNA re-replication in MCF 10a normal breast cells. For activity, positive = re-replication: % of control where 0% means no effect. Note: nearly all actives have a fitted effect of over 50% in size.
Settings: MCF 10A DNA re-replication, Hoechst nuclear intensity, 48 h; series mostly up to 46.1 µM; activity, positive = re-replication: at the top concentration
For `COc1ccc(CNC(=O)C[C@H]2C[C@H](C(=O)N3CCOCC3)[C@@]3(C)c4[nH]c5cc(CCC(=O)N(C)C)ccc5c4CCN3C2=O)cc1OC`, the “activity, positive = re-replication” value was -2.67% (inactive). In the case of `COc1ccc(Cl)cc1NC(=O)CCN1CCOCC1`, the “activity, positive = re-replication” value is reported as -2.83% (inactive). With `O=C(CN1C(=O)c2cccc3cccc1c23)Nc1ccccc1` the Potency was 20.6 µM (active). With `COc1ccc(Nc2nnc(C)c3ccccc23)cc1` the “activity, positive = re-replication” value was -4.32% (inactive). For `Cc1ccnc(NC(=O)c2ccco2)n1`, the “activity, positive = re-replication” value was 6.36% (inactive). For `CC(=O)NCC(=O)NC1CCCc2c1cnn2-c1ccccc1F` (stereo not given), the “activity, positive = re-replication” value was -1.44% (inactive). For `CN[C@H](C(=O)NC[C@H]1O[C@@H](n2cnc3c(N)ncnc32)[C@H](O)[C@@H]1O)[C@@H](C)OCc1ccccc1`, the “activity, positive = re-replication” value was 25.9% (inactive). In the case of `CC(=O)c1sc(N/N=C/c2ccc(C(C)C)cc2)nc1C`, the Potency is reported as 13 µM (active). In the case of `Cc1ccc(CNC(=O)COc2ccc3c(c2)CCC3)cc1`, the “activity, positive = re-replication” value is reported as 10.2% (inactive). In the case of `O=C(COC(=O)/C=C/c1cccc(Cl)c1)NCc1cccs1`, the “activity, positive = re-replication” value is reported as 6.71% (inactive). With `CC1CCCN(CC(=O)Nc2cc(Cl)ccc2Oc2ccccc2)C1` (stereo not given) the Potency was 18.4 µM (active). In the case of `Cc1cccc(NC(=O)c2cccnc2Cl)n1`, the “activity, positive = re-replication” value is reported as -3.66% (inactive). With `CCOc1cccc(=O)c2c(C)n(CC3CCCO3)c(C)c12` (stereo not given) the “activity, positive = re-replication” value was 10.7% (inactive). With `CCOc1ccc(-c2n[nH]c(C)c2-c2ccccn2)c(O)c1` the “activity, positive = re-replication” value was 25.8% (inactive). For `COc1ccc(Cl)cc1NC(=O)COC(=O)c1ccc(Br)o1`, the “activity, positive = re-replication” value was 11.8% (inactive). In the case of `Cc1cc(C)c[n+](-c2nc3ccccc3nc2[N-]S(=O)(=O)c2cccs2)c1`, the “activity, positive = re-replication” value is reported as -2.95% (inactive). With `COc1cccc(NC(=O)CN(C)C(=O)CSC(=S)N2CCCC2)c1` the “activity, positive = re-replication” value was 1.18% (inactive). In the case of `COc1ccc([C@H]2CC(=O)C=C(c3ccc(OC(F)(F)F)cc3)C2)cc1OC`, the “activity, positive = re-replication” value is reported as 6.41% (inactive). With `CN(CCc1ccccc1)C(=O)c1cccc(NC(=O)Cc2cccc(NC(=O)C3CCCN(C(=O)CCc4ccccc4)C3)c2)c1` (stereo not given) the “activity, positive = re-replication” value was 3.16% (inactive). In the case of `CCOCCCNC(=O)c1cc2c(=O)n3ccccc3nc2s1`, the “activity, positive = re-replication” value is reported as 0.195% (inactive). In the case of `CC(C)(C)OC(=O)C[C@@H]1C/C=C\C[C@H](CC(=O)N[C@@H](CO)Cc2ccccc2)C(=O)N[C@H](Cc2ccccc2)COC1=O`, the “activity, positive = re-replication” value is reported as 2.81% (inactive). In the case of `CNC(=O)COC(=O)c1cc(-c2ccc(OC)cc2)nc2ccccc12`, the “activity, positive = re-replication” value is reported as 1.21% (inactive). For `Cc1ccsc1C(=O)NC1CCCCC1C` (stereo not given), the “activity, positive = re-replication” value was 4.61% (inactive). In the case of `Cc1[nH]c2ccccc2c1SCC(=O)Nc1nccs1`, the Potency is reported as 0.651 µM (active). For `COC(C[C@@H]1O[C@@H]1C(=O)[C@H](C)OCc1ccccc1)OC`, the “activity, positive = re-replication” value was -8.59% (inactive). With `COc1ccc(CNC(=O)COc2ccccc2C(=O)c2cnn(-c3ccccc3)c2)cc1OC` the Potency was 13 µM (active). In the case of `O=C(CNC(=O)c1cc(S(=O)(=O)N2CCOCC2)ccc1N1CCCC1)Nc1ccc(F)c(F)c1`, the “activity, positive = re-replication” value is reported as 16% (inactive). In the case of `CCOC(=O)c1sc(NC(=O)CSc2ncccn2)c(C#N)c1C`, the Potency is reported as 14.6 µM (active). With `CC(=O)Nc1ccc(C(=O)Nc2cc(S(=O)(=O)N3CCOCC3)ccc2N2CCOCC2)cc1` the “activity, positive = re-replication” value was -7.14% (inactive). In the case of `O=C(O)C(CCc1ccccn1)c1ccccc1` (stereo not given), the “activity, positive = re-replication” value is reported as -18.4% (inactive). With `Cc1nc2ccc(NC(=O)c3cccc(S(=O)(=O)N4CCOCC4)c3)cc2s1` the “activity, positive = re-replication” value was 9.34% (inactive). For `O=C(CCc1nnc(Cc2ccc3c(c2)OCO3)o1)NCCc1ccccc1Cl`, the Potency was 20.6 µM (active). With `Cc1ccc(N(CC(=O)Nc2cccc(N(C)S(C)(=O)=O)c2)S(C)(=O)=O)cc1` the “activity, positive = re-replication” value was -6.44% (inactive). For `O=C(N/N=C/c1sc(N2CCCCC2)nc1-c1cccs1)c1cccnc1`, the Potency was 0.461 µM (active). In the case of `CC[C@]12c3[nH]c4cc(CCC(=O)N(C)C)ccc4c3CCN1C(=O)[C@@H](CC(=O)NCC13CC4CC(CC(C4)C1)C3)C[C@@H]2C(=O)N1CCN(C(=O)C2CC2)CC1`, the “activity, positive = re-replication” value is reported as 5.53% (inactive). For `Cc1cccc(NC(=S)N2CCCC(c3nc4ccccc4[nH]3)C2)c1` (stereo not given), the Potency was 1.03 µM (active). In the case of `CCCCN(C(=O)C(CCSC)N1C(=O)c2ccccc2C1=O)c1c(N)n(CCC)c(=O)[nH]c1=O` (stereo not given), the “activity, positive = re-replication” value is reported as 5.35% (inactive). For `COC1=CC(=O)OC(c2ccc(OC)cc2)C1` (stereo not given), the “activity, positive = re-replication” value was -48.5% (inactive). For `Cc1ccc(S(=O)(=O)NCC(=O)NNC(=O)c2ccc(Br)cc2)cc1C`, the “activity, positive = re-replication” value was 5.77% (inactive). For `CN(C)c1ccc(/C=N/Nc2cc(N3CCOCC3)nc(N3CCOCC3)n2)cc1`, the “activity, positive = re-replication” value was -0.353% (inactive). With `CSc1nc(N(C)NC(=O)c2cccc(C)c2)c2ccccc2n1` the Potency was 0.231 µM (active). With `CN(C)CCCN(C(=O)COc1ccccc1)c1nc2c(Cl)cccc2s1` the “activity, positive = re-replication” value was 0.434% (inactive). In the case of `Cc1noc(C)c1S(=O)(=O)N(C)C[C@H]1Oc2ccc(NC(=O)C3CCCCC3)cc2C(=O)N([C@H](C)CO)C[C@@H]1C`, the “activity, positive = re-replication” value is reported as 26.5% (inactive). For `CC1CCCCC1NC(=O)/C(C#N)=C/C=C/c1ccccc1[N+](=O)[O-]` (stereo not given), the Potency was 2.91 µM (active). In the case of `CC1CCc2c(sc3nc4n(c(=O)c23)CCS4)C1` (stereo not given), the “activity, positive = re-replication” value is reported as 4.82% (inactive). For `CCc1c(C)sc(NC(=O)/C=C/c2ccc3c(c2)OCO3)c1C(=O)OC`, the Potency was 5.8 µM (active). For `CCSc1nsc(NC(=O)Nc2cccc(C(C)=O)c2)n1`, the Potency was 16.4 µM (active). In the case of `COc1cccc(CNC(=O)Cc2csc(Nc3nc(=S)[nH]c4ccccc34)n2)c1`, the “activity, positive = re-replication” value is reported as 21.3% (inactive). For `CN(c1ccccc1)S(=O)(=O)c1cc(C(=O)OCC(=O)N2CCN(C(=O)c3ccco3)CC2)ccc1Cl`, the “activity, positive = re-replication” value was 1.62% (inactive). In the case of `O=C(COC(=O)c1ccccc1)c1ccc2c(c1)OCCO2`, the “activity, positive = re-replication” value is reported as 4.61% (inactive). With `Cc1ccc(-n2c(SCC(=O)N3CCC(C(=O)O)CC3)nc3ccccc3c2=O)cc1C` the “activity, positive = re-replication” value was -3.72% (inactive). For `COc1cc(O)c2c(=O)c3c(O)c(O)ccc3oc2c1OC`, the “activity, positive = re-replication” value was -33.2% (inactive). With `CC(=NNC(=O)c1ccc2nc[nH]c2c1)c1ccc(Br)cc1` the “activity, positive = re-replication” value was 0.489% (inactive). With `COC(=O)c1sc2ncccc2c1OCc1ccc(Cl)cc1Cl` the activity, positive = re-replication was -182% [at 0.0737 µM] (inactive). With `COc1ccc(-c2csc(NC3OC(=O)c4ccccc43)n2)cc1` (stereo not given) the Potency was 11.6 µM (active). For `Cc1ccc(C)c(OCC(=O)NNC(=O)C2CCC2)c1`, the “activity, positive = re-replication” value was -1.95% (inactive). With `CC(CNC(=O)Cn1cnc2c(OCc3ccccc3)ncnc21)c1ccccc1` (stereo not given) the “activity, positive = re-replication” value was 14.7% (inactive). For `Cc1ccc2c(N)c(C(=O)c3ccccc3)sc2n1`, the “activity, positive = re-replication” value was 13.8% (inactive). With `O=C(NCc1ccc2c(c1)OCO2)c1cc(F)c(F)cc1Cl` the “activity, positive = re-replication” value was -0.612% (inactive). With `C[C@@H]1ON(C)[C@H]2C[C@H]3c4cc(N5CCN(C)CC5)ccc4CCN3C(=O)[C@@H]12` the “activity, positive = re-replication” value was 16.1% (inactive). For `CCC(=O)N(Cc1cc2cc(OC)ccc2[nH]c1=O)c1ccccc1C`, the “activity, positive = re-replication” value was 11.2% (inactive). With `CCC1([N+](=O)[O-])COC(c2ccc(C)cc2)OC1` (stereo not given) the “activity, positive = re-replication” value was -3.51% (inactive). For `Cc1ccccc1C(=O)NC(=S)Nc1ccc(N2CCN(C(=O)c3ccccc3)CC2)cc1`, the “activity, positive = re-replication” value was -7.1% (inactive). For `Cc1ccc(-n2c(=O)c(C#N)cc3c(=O)n4ccccc4nc32)cc1C`, the Potency was 10.3 µM (active). In the case of `CCOc1ccc(NC(=O)CN(C)C(=O)CCSc2ccc(F)cc2)cc1OCC`, the “activity, positive = re-replication” value is reported as 14.2% (inactive).
